One assay deals with Albumin (Bos taurus) (UniProt P02769). The assay can be described thus: compounds binding labelled BSA control protein – biochemical, small-molecule microarray, Alexa647 label, 635/667 nm fluorescence, artefact control for SMM control protein annotation, profiling panel (AID 1118).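 Also: score merges 667 nm emission intensity and signal-to-noise per printed compound spot.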 As to conditions: BSA-A647 binding, fluorescence 635 nm, higher = more signal.
Assay [1] can be described thus: probe aXIP binding to arrayed compounds – biochemical, NeuroSMM set, 635/667 nm fluorescence, primary screen (AID 1119).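 Also: probe is the protein aXip251-270 applied at 1 µg/mL to compound-printed slides; binding of probe to printed compounds measured as 667 nm fluorescence plus signal to noise.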 The following applies: small-molecule microarray, higher = more signal, called active from +8 up or from −8 down.
A short description of assay [2]: probe aNOTCH3 binding on compound microarray – biochemical, small-molecule microarray, 635/667 nm fluorescence, primary screen (AID 1120).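 Also: probe is a biotin-tagged antibody raised against NOTCH3 rather than NOTCH3 protein; score merges spot fluorescence near 667 nm with spot signal to noise.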 As to conditions: higher = more signal.
Assay [3] can be described thus: probe aNOTCH2 binding on compound microarray – biochemical, small-molecule microarray, 635/667 nm fluorescence, primary screen (AID 1121).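 Also: score merges feature fluorescence read at 667 nm with its signal to noise.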 The following applies: higher = more signal.
Assay [4] has as its target Carbonic anhydrase 2 (Homo sapiens) (UniProt P00918). The assay can be described thus: compounds binding carbonic anhydrase 2 – biochemical, small-molecule microarray, Alexa647-labelled CAII, profiling panel (AID 1122). The following applies: CAII-A647 binding fluorescence, higher = more signal.
Assay [5] in a line: COS7 lysate on small-molecule microarray, probe aHis, 635 nm (AID 1123).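 Also: z-score combines 667nm fluorescence intensity with signal-to-noise per printed compound spot.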 The following applies: COS7 cell lysate, fluorescence, higher = more signal.
The nature of assay [6]: probe aLAP1 signal on lysate-treated microarray – cell lysate, small-molecule microarray, COS7 lysate, primary screen (AID 1124).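 Also: lysate comes from COS7 cells expressing LAP1 and is applied at 0.3 µg/mL; score merges spot fluorescence near 667 nm with signal-to-noise over triplicate slides.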 The following applies: probe aLAP1, fluorescence, higher = more signal.
For another assay, the system named is Sam68 (KHDRBS1). Description: compounds binding KHDRBS1 protein – biochemical, small-molecule microarray, 635 nm fluorescence, primary screen (AID 1125).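 Also: score merges 667 nm channel intensity with signal to noise over triplicate slides.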 The following applies: higher = more signal.
Assay [7] deals with Chordin-like protein 2 (CHRDL2). Description: compounds binding chordin-like 2 – biochemical, small-molecule microarray, 635 nm fluorescence, primary screen (AID 1126).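 Also: printed compound slides probed with Chrdl2 protein at 4 µg/mL for 1 h at 4 C; score merges 667 nm emission intensity with signal to noise over three replicate slides.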 As to conditions: fluorescence 635 nm, higher = more signal.
Assay [8] deals with Concanavalin-A (Canavalia ensiformis) (UniProt P02866). The assay can be described thus: compounds binding concanavalin A lectin – biochemical, small-molecule microarray, Alexa647 label, 635 nm, artefact control for SMM control protein annotation, primary screen (AID 1127).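 Also: z combines 667 nm emission intensity with signal-to-noise across three replicate slides.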 As to conditions: ConA-A647 binding fluorescence, higher = more signal.
Concanavalin-A (Canavalia ensiformis), sequence (P02866 whole entry, looked up): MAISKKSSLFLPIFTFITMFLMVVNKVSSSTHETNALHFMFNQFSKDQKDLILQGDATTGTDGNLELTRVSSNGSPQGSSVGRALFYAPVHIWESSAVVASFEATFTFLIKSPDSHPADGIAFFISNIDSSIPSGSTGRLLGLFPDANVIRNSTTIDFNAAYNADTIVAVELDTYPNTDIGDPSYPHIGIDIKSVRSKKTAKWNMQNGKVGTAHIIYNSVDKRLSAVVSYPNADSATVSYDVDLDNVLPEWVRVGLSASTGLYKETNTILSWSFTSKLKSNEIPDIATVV

Data on 15 compounds can be found in PubChem BioAssay.

The source made the active and inactive calls.

Albumin (Bos taurus), sequence (P02769 whole entry, looked up): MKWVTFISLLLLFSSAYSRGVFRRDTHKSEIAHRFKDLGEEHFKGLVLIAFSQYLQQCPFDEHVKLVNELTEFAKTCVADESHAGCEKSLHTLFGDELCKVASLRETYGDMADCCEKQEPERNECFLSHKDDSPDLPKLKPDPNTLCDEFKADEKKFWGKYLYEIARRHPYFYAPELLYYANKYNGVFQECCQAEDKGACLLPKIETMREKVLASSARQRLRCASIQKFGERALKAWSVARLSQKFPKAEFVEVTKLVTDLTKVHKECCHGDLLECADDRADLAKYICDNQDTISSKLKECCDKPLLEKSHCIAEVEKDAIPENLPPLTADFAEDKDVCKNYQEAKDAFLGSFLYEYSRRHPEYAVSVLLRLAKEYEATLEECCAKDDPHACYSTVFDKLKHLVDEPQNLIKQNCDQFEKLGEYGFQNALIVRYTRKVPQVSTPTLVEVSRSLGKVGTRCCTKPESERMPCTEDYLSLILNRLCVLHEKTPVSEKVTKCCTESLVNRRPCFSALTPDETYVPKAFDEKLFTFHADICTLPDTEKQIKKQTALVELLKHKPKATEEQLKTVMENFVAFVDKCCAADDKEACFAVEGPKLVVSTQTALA

`COC(=O)[C@@]1(Cc2ccc(F)cc2)[C@H]2c3cc(C(=O)N4CCCC4)n(Cc4ccc(C)o4)c3C[C@H]2CN1C(=O)c1ccccc1`: the composite z-score in the assay with Albumin (Bos taurus) amounted to 0.469; in assay [2] it was 0.28; in assay [3] it was 0.354; in assay [4] it was 0.546; in assay [5], 1.95; in [6], 0.137. Besides, the values for the composite z-score (in the assay on Sam68 (KHDRBS1); in assay [7]; in assay [8]) were -0.459, -0.549 and 0.851, respectively. Further, in assay [1], the composite Z-score was 0.157 (inactive).

For `CCCCCC1=C2CNC(CCC)(C(=O)OC)C=C2C(C)C1=O` (stereo not given), the composite z-score with Albumin (Bos taurus) is 0.912; in assay [2] it was 0.227; in [3] it was 0.153; in assay [4], 0.698; in [5], 1.61; in assay [6], 0.448. The composite z-score is 0.273 in the assay on Sam68 (KHDRBS1), -0.723 in assay [7] and 0.236 in assay [8]. In addition, in [1], the composite Z-score is 0.956 (inactive).

Consider `C=CCNC(=O)[C@@H]1[C@H]2C(=O)O[C@H](c3ccccc3)[C@H](c3ccccc3)N2[C@H](c2ccccc2OCCO)[C@@]12C(=O)N(C(=O)OCCOC)c1ccc(C#CCNC(N)=O)cc12`, for which the composite z-score with Albumin (Bos taurus) is 0.79; in assay [2], 0.184; in assay [3], -0.0772; in assay [4] it was 0.247; in [5], 1.47; in assay [6], 0.546. The composite z-score was 1.32 in the assay on Sam68 (KHDRBS1), -0.182 in assay [7] and 0.959 in assay [8]. In addition, in assay [1], the composite Z-score was -0.105 (inactive).

With `O=C1C2C=CC(C(O)C3CCCCC3)N(Nc3ccc([N+](=O)[O-])cc3)C2C(=O)N1c1ccccc1` (stereo not given), the composite z-score in the assay with Albumin (Bos taurus) is 0.674; in assay [2] it was -0.366; in assay [3], -0.197; in assay [4] it was 0.57; in assay [5], 2.53; in [6] it was 0.499. Also, the composite z-score in the assay with Sam68 (KHDRBS1) was 1.29; in assay [7] it was -1.2; in assay [8], 0.909. Besides, in assay [1], the composite Z-score is -0.0746 (inactive).

Regarding `C=CCOC(=O)[C@@H]1[C@H]2C(=O)O[C@H](c3ccccc3)[C@H](c3ccccc3)N2[C@H](c2ccc(OCCOC(=O)[C@@H]3C[C@@H]4C(=O)N[C@@H](CCCC[N+](C)(C)C)C(=O)N4[C@@H]3c3cccc(OCCO)c3)cc2)[C@@]12C(=O)Nc1ccc(I)cc12`, the composite z-score is 0.769 in the assay with Albumin (Bos taurus); 0.0257 in assay [2]; -0.0666 in assay [3]; 0.46 in assay [4]; 1.9 in assay [5]; 0.0596 in assay [6]. In addition, the figures for the composite z-score (in the assay on Sam68 (KHDRBS1); in assay [7]; in assay [8]) were 1.29, 1.21 and 1.19, respectively. Moreover, the composite Z-score in assay [1] is 0.516 (inactive).

With `CC1CC/C=C\[C@H]2OC34C=CCN(c5ccc(Cl)cc5)C(=O)[C@H]3N(CCO)C(=O)[C@]4(C)C2C(=O)O1` (stereo not given in full), the composite z-score in the assay with Albumin (Bos taurus) is -0.0427; in [2], -0.152; in [3], -0.149; in [4], 0.902; in [5], -0.507; in assay [6] it was 0.627. Also, the composite z-score was 0.409 in the assay on Sam68 (KHDRBS1), -0.961 in assay [7] and -0.206 in assay [8]. Moreover, in assay [1], the composite Z-score was -0.0662 (inactive).

In the case of `CN1C(=O)C2C=CC(C(O)C3CCCCC3)N(Nc3ccc([N+](=O)[O-])cc3[N+](=O)[O-])C2C1=O` (stereo not given), the composite z-score in the assay with Albumin (Bos taurus) was found to be 0.892; in assay [2], 0.23; in [3], 0.0302; in assay [4] it was 0.732; in [5] it was 2.62; in [6] it was 0.605. In addition, the composite z-score was 1.31 in the assay with Sam68 (KHDRBS1), -0.384 in [7] and 0.955 in [8]. Further, in [1], the composite Z-score was -0.131 (inactive).

As for `C=C(COC)/C(=C/C[C@@H](OC(C)=O)c1ccc(OCCO)cc1)c1cc(C(=O)OC)ccc1OC`, the composite z-score is 0.616 in the assay with Albumin (Bos taurus); 0.0873 in assay [2]; -0.118 in assay [3]; 0.591 in assay [4]; 0.669 in assay [5]; -0.413 in assay [6]. The composite z-score with Sam68 (KHDRBS1) was 1.27; in [7] it was 0.784; in assay [8], 0.699. In assay [1], the composite Z-score is -0.064 (inactive).

Turning to `C=CCN1C(=O)[C@]2(O[C@H](CCO)[C@@H]([Si](C)(C)c3ccc(OC)cc3)[C@@H]2C)c2cc(N3C(=O)c4cccc5cccc3c45)ccc21`, the composite z-score in the assay with Albumin (Bos taurus) is 0.634; in [2], -0.0377; in [3] it was -0.0956; in [4], 0.542; in [5], 0.808; in assay [6], 0.0553. In addition, the values for the composite z-score (with Sam68 (KHDRBS1); in assay [7]; in assay [8]) were 0.838, 0.0493 and 0.795, respectively. Moreover, the composite Z-score in assay [1] is -0.106 (inactive).

`CCCCc1cn(C[C@H](Cc2ccccc2)NC(=O)N[C@H](CO)CCc2oc(C(C)=O)c(C(=O)OC)c2C(=O)OC)nn1`: the composite z-score with Albumin (Bos taurus) was 0.25; in [2], 0.328; in assay [3], -0.12; in [4], 0.151; in [5], 0.607; in [6], 0.0969. Besides, the composite z-score in the assay on Sam68 (KHDRBS1) was 1.25; in assay [7] it was 0.756; in assay [8], 0.859. For the same compound, the composite Z-score in assay [1] was 0.119 (inactive).

`COc1ccc([Si](C)(C)[C@H]2[C@H](CC(=O)N3Cc4ccccc4C[C@H]3CO)O[C@@]3(C(=O)N(Cc4ccc(N5CCC5=O)cc4)c4ccccc43)[C@@H]2C)cc1`: the composite z-score is 0.402 with Albumin (Bos taurus); -0.0014 in [2]; 0.581 in assay [3]; 0.516 in [4]; 1.51 in assay [5]; 1.19 in assay [6]. Besides, the results for the composite z-score (with Sam68 (KHDRBS1); in assay [7]; in assay [8]) were 1.29, 1.4 and 1.13, respectively. Besides, the composite Z-score in assay [1] was -0.39 (inactive).

Regarding `C[C@@]1([C@@H](NC(=O)c2ccccc2)c2ccc(-c3ccccc3)cc2)C[C@H]1C1CCCCC1`, the composite z-score in the assay with Albumin (Bos taurus) is 0.373; in [2], 0.106; in assay [3], 0.378; in [4], -0.137; in assay [5], 0.121; in [6], -0.0002. Moreover, the composite z-score was -1.66 in the assay with Sam68 (KHDRBS1), -1.51 in assay [7] and -0.867 in [8]. In addition, the composite Z-score in [1] was 0.309 (inactive).

With `COC(=O)[C@@]1(Cc2ccccc2)[C@H]2c3cc(C(=O)N(C)C)n(CCSCCO)c3C[C@H]2CN1C(=O)c1ccccc1`, the composite z-score with Albumin (Bos taurus) is 0.569; in [2], 0.0893; in assay [3] it was 0.0577; in [4] it was 0.801; in assay [5] it was 2.26; in assay [6], -0.154. For the same compound, the values for the composite z-score (with Sam68 (KHDRBS1); in [7]; in assay [8]) were 0.555, -0.25 and 0.523, respectively. Besides, the composite Z-score in [1] was 0.376 (inactive).

As for `COC(=O)c1c(CC[C@@H](CO)NC(=O)N[C@H](Cn2cc(Cc3ccccc3)nn2)C(C)C)oc(C(C)=O)c1C(=O)OC`, the composite z-score with Albumin (Bos taurus) was 0.0007; in [2] it was -0.0159; in assay [3], -0.202; in assay [4] it was 0.43; in [5] it was 0.889; in [6] it was 0.0096. The composite z-score in the assay with Sam68 (KHDRBS1) was determined as 0.709; in assay [7], 0.0618; in assay [8], 0.321. In addition, the composite Z-score in assay [1] was 0.255 (inactive).

For `C=C/C=C/[C@H]1C(=C)CN([C@@H](Cc2ccccc2)C(=O)OC)[C@@H]1[C@H](O)Cc1ccccc1`, the composite z-score with Albumin (Bos taurus) is -0.668; in [2], -0.235; in assay [3], -0.195; in [4], -0.174; in assay [5], 0.25; in assay [6], 0.161. The values for the composite z-score (in the assay on Sam68 (KHDRBS1); in assay [7]; in [8]) were -0.24, -0.0454 and -0.243, respectively. In addition, in assay [1], the composite Z-score is -0.624 (inactive).
